# Measured values published in the supplement of paper PMC8728848.
# The sample as a whole holds a higher share of the strongest signals than the screen did.
# B1: SSR1 (Sclerotium rolfsii), A0A0M3KL30 (protein)
# chain: TYKITVRVYQTNPDAFFHPVEKTVWKYANGGTWTITDDQHVLTMGGSGTSGTLRFHADNGESFTATFGVHNYKRWCDIVTNLAADETGMVINQQYYSQKNREEARERQLSNYQVKNAKGRNFQIVYTEAEGNDLHANLIIG
# How the values were obtained:
# Assay in all cases: glycan array binding signal (z-score within array); higher = stronger binding
# Details in all cases: glycan notation: IUPAC condensed, linker removed
# [1] = target: GlcNAc(a1-4)Gal(b1-4)GlcNAc(b1-3)Gal(b1-4)GlcNAc(b1-3)Gal(b1-4)GlcNAc
# Procedure, shortened: (§1)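 The Consortium for Functional Glycomics database supplied 3228 glycan arrays, of which those lacking an available protein sequence were dropped. The binding signal, a within-array Z-score, was averaged across arrays of the same protein sequence and across linkers. Negative scores can be read as non-binding.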
# [2] = target: GlcNAc(a1-4)Gal(b1-4)GlcNAc(b1-3)Gal(b1-4)[Fuc(a1-3)]GlcNAc(b1-3)Gal(b1-4)[Fuc(a1-3)]GlcNAc
# Procedure, shortened: as §1
# [3] = target: GlcNAc(b1-2)Man(a1-3)[GlcNAc(b1-2)Man(a1-6)]Man(b1-4)GlcNAc(b1-4)GlcNAc
# Procedure, shortened: as §1
# [4] = target: GlcNAc(b1-2)[GlcNAc(b1-4)]Man(a1-3)[GlcNAc(b1-2)Man(a1-6)]Man(b1-4)GlcNAc(b1-4)GlcNAc
# Procedure, shortened: as §1
# [5] = target: GlcNAc(b1-2)[GlcNAc(b1-6)]Man(a1-6)[GlcNAc(b1-2)Man(a1-3)]Man(b1-4)GlcNAc(b1-4)GlcNAc
# Procedure, shortened: as §1
# [6] = target: GlcNAc(b1-2)[GlcNAc(b1-6)]Man(a1-6)[GlcNAc(b1-2)Man(a1-3)]Man(b1-4)GlcNAc(b1-4)[Fuc(a1-6)]GlcNAc
# Procedure, shortened: as §1
# [7] = target: GlcNAc(b1-3)Gal(b1-4)GlcNAc(b1-2)[GlcNAc(b1-3)Gal(b1-4)GlcNAc(b1-6)]Man(a1-6)[GlcNAc(b1-3)Gal(b1-4)GlcNAc(b1-2)Man(a1-3)]Man(b1-4)GlcNAc(b1-4)GlcNAc
# Procedure, shortened: as §1
# [8] = target: GlcNAc(b1-3)Gal(b1-4)GlcNAc(b1-6)[GlcNAc(b1-3)]Gal(b1-4)GlcNAc
# Procedure, shortened: as §1
# GlcNAc(b1-3)GalNAc = target: GlcNAc(b1-3)GalNAc
# Procedure, shortened: as §1
# GlcNAc(b1-6)GalNAc = target: GlcNAc(b1-6)GalNAc
# Procedure, shortened: as §1
# [9] = target: Man(a1-2)Man(a1-3)[Man(a1-2)Man(a1-6)]Man(a1-6)[Man(a1-2)Man(a1-2)Man(a1-3)]Man(b1-4)GlcNAc(b1-4)GlcNAc
# Procedure, shortened: as §1
# [10] = target: Man(a1-2)Man(a1-6)[Man(a1-3)]Man(a1-6)[Man(a1-2)Man(a1-2)Man(a1-3)]Man
# Procedure, shortened: as §1
# [11] = target: Neu5Ac(a2-3)Gal(b1-3)GalNAc(b1-4)Gal(b1-4)Glc
# Procedure, shortened: as §1
# [12] = target: Neu5Ac(a2-3)Gal(b1-3)GlcNAc(b1-3)Gal(b1-4)GlcNAc
# Procedure, shortened: as §1
# [13] = target: Neu5Ac(a2-3)Gal(b1-3)[Fuc(a1-4)]GlcNAc
# Procedure, shortened: as §1
# [14] = target: Neu5Ac(a2-3)Gal(b1-4)GlcNAc(b1-2)Man
# Procedure, shortened: as §1
# [15] = target: Neu5Ac(a2-3)Gal(b1-4)GlcNAc(b1-3)Gal(b1-4)GlcNAc(b1-3)GalNAc
# Procedure, shortened: as §1
# [16] = target: Neu5Ac(a2-3)Gal(b1-4)GlcNAc(b1-3)Gal(b1-4)GlcNAc(b1-6)[Gal(b1-3)]GalNAc
# Procedure, shortened: as §1
# [17] = target: Neu5Ac(a2-3)Gal(b1-4)GlcNAc(b1-6)GalNAc
# Procedure, shortened: as §1
# [18] = target: Neu5Ac(a2-3)Gal(b1-4)[Fuc(a1-3)]GlcNAc(b1-2)Man
# Procedure, shortened: as §1
# [19] = target: Neu5Ac(a2-3)Gal(b1-4)[Fuc(a1-3)]GlcNAc(b1-3)Gal
# Procedure, shortened: as §1
# [20] = target: Neu5Ac(a2-3)Gal(b1-4)[Fuc(a1-3)]GlcNAc(b1-3)Gal(b1-4)GlcNAc
# Procedure, shortened: as §1
# [21] = target: Neu5Ac(a2-3)Gal6S(b1-4)[Fuc(a1-3)]GlcNAc
# Procedure, shortened: as §1
# [22] = target: Neu5Ac(a2-6)Gal(b1-4)GlcNAc(b1-2)Man(a1-3)Man(b1-4)GlcNAc(b1-4)GlcNAc
# Procedure, shortened: as §1
# [23] = target: Neu5Ac(a2-6)Gal(b1-4)GlcNAc(b1-2)Man(a1-3)[Neu5Ac(a2-3)Gal(b1-4)GlcNAc(b1-2)Man(a1-6)]Man(b1-4)GlcNAc(b1-4)GlcNAc
# Procedure, shortened: as §1
# [24] = target: Neu5Ac(a2-6)Gal(b1-4)GlcNAc(b1-3)[Neu5Ac(a2-6)Gal(b1-4)GlcNAc(b1-6)]GalNAc
# Procedure, shortened: as §1
# [25] = target: Neu5Ac9Ac(a2-3)Gal(b1-4)GlcNAc
# Procedure, shortened: as §1
# [26] = target: Neu5Gc(a2-3)Gal(b1-3)GlcNAc
# Procedure, shortened: as §1
# Neu5Gc(a2-3)Gal(b1-4)Glc = target: Neu5Gc(a2-3)Gal(b1-4)Glc
# Procedure, shortened: as §1
binder,measurement,setting,value
B1,glycan array binding signal (z-score),[1],6.33
same,glycan array binding signal (z-score),[2],3.01
same,glycan array binding signal (z-score),[3],5.28
same,glycan array binding signal (z-score),[4],3.04
same,glycan array binding signal (z-score),[5],3.93
same,glycan array binding signal (z-score),[6],3.66
same,glycan array binding signal (z-score),[7],1.32
same,glycan array binding signal (z-score),[8],0.953
same,glycan array binding signal (z-score),GlcNAc(b1-3)GalNAc,0.954
same,glycan array binding signal (z-score),GlcNAc(b1-6)GalNAc,1.03
same,glycan array binding signal (z-score),[9],-0.548
same,glycan array binding signal (z-score),[10],-0.348
same,glycan array binding signal (z-score),[11],-0.271
same,glycan array binding signal (z-score),[12],-0.343
same,glycan array binding signal (z-score),[13],-0.341
same,glycan array binding signal (z-score),[14],-0.313
same,glycan array binding signal (z-score),[15],0.407
same,glycan array binding signal (z-score),[16],1.06
same,glycan array binding signal (z-score),[17],-0.334
same,glycan array binding signal (z-score),[18],-0.374
same,glycan array binding signal (z-score),[19],-0.342
same,glycan array binding signal (z-score),[20],-0.324
same,glycan array binding signal (z-score),[21],-0.349
same,glycan array binding signal (z-score),[22],-0.341
same,glycan array binding signal (z-score),[23],-0.339
same,glycan array binding signal (z-score),[24],-0.297
same,glycan array binding signal (z-score),[25],-0.27
same,glycan array binding signal (z-score),[26],-0.329
same,glycan array binding signal (z-score),Neu5Gc(a2-3)Gal(b1-4)Glc,-0.278
